Measured values: PubChem BioAssay (NCI)
This is part of a sample that, as a whole, favours compounds with a hit. Of some 83,000 tested, about 20% had one in any assay.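 Compound tested at a single concentration for 48 hours in 96-well plates; a percent growth value below 10 was scored as active.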 Activity calls are given as the source filed them.

How the values were obtained:
Test in all cases: NCI-60 one-dose screen, 48 h (100 = growth as untreated, 0 = no growth, -100 = all killed)
Settings in all cases: 10 µM unless noted
SR leukemia = tested on: SR leukemia
RPMI-8226 leukemia = tested on: RPMI-8226 leukemia
OVCAR-8 ovarian = tested on: OVCAR-8 ovarian
OVCAR-5 ovarian = tested on: OVCAR-5 ovarian
OVCAR-4 ovarian = tested on: OVCAR-4 ovarian
SK-OV-3 ovarian = tested on: SK-OV-3 ovarian
HS 578T breast = tested on: HS 578T breast
NCI/ADR-RES ovarian = tested on: NCI/ADR-RES ovarian
T-47D breast = tested on: T-47D breast
BT-549 breast = tested on: BT-549 breast
MDA-MB-435 melanoma = tested on: MDA-MB-435 melanoma
SW-620 colon = tested on: SW-620 colon
MCF7 breast = tested on: MCF7 breast
HCT-116 colon = tested on: HCT-116 colon
HCC-2998 colon = tested on: HCC-2998 colon
KM12 colon = tested on: KM12 colon
OVCAR-3 ovarian = tested on: OVCAR-3 ovarian
IGROV1 ovarian = tested on: IGROV1 ovarian

Measured: growth

COc1ccc2c(c1)c(-c1nn3cc(-c4ccncc4)nc3s1)cn2C
active: SR leukemia -3.79%
inactive: RPMI-8226 leukemia 61.4% | OVCAR-8 ovarian 71.7% | OVCAR-5 ovarian 102% | OVCAR-4 ovarian 82.3% | SK-OV-3 ovarian 93.6% | HS 578T breast 86.9% | NCI/ADR-RES ovarian 69.8% | T-47D breast 42.4% | BT-549 breast 71.5% | MDA-MB-435 melanoma 96.3% | SW-620 colon 69.5% | MCF7 breast 19.3% | HCT-116 colon 55.1% | HCC-2998 colon 87.2% | KM12 colon 83.3%

COc1ccc(C2CC(c3cccc(OCCCCOc4cccc(C5=NOC(c6ccc(OC)cc6)C5)c4)c3)=NO2)cc1 (stereo unspecified)
inactive: SR leukemia 29.9% | OVCAR-8 ovarian 93.5% | OVCAR-5 ovarian 111% | OVCAR-4 ovarian 90.3% | SK-OV-3 ovarian 106% | OVCAR-3 ovarian 96.2% | HS 578T breast 109% | NCI/ADR-RES ovarian 107% | T-47D breast 73.7% | BT-549 breast 113% | MDA-MB-435 melanoma 105% | MCF7 breast 15% | HCC-2998 colon 101% | KM12 colon 76.2%
active: RPMI-8226 leukemia -21.9% | HCT-116 colon -21.9%

O=C(CCCCCC/C=C\c1csc(Br)n1)NO
inactive: SR leukemia 50.6% | RPMI-8226 leukemia 53.9% | OVCAR-8 ovarian 76% | OVCAR-5 ovarian 80.1% | OVCAR-4 ovarian 87.5% | SK-OV-3 ovarian 95.1% | HS 578T breast 87.1% | NCI/ADR-RES ovarian 64.6% | T-47D breast 76.3% | MDA-MB-435 melanoma 84.4% | SW-620 colon 78.2% | HCT-116 colon 52.5% | HCC-2998 colon 98.5% | KM12 colon 91.7%

O=C(COc1ccc(/C=C2\C(=O)Nc3ccc(Cl)cc32)cc1)Nc1ccc(Cl)cc1
inactive: SR leukemia 44.9% | RPMI-8226 leukemia 68.7% | OVCAR-8 ovarian 60.1% | OVCAR-5 ovarian 69.8% | OVCAR-4 ovarian 59.2% | SK-OV-3 ovarian 88.3% | HS 578T breast 77.6% | NCI/ADR-RES ovarian 59.6% | T-47D breast 68.8% | BT-549 breast 70.2% | MDA-MB-435 melanoma 55.6% | MCF7 breast 56.3% | HCT-116 colon 15.9% | HCC-2998 colon 89% | KM12 colon 43.2%

Cn1cc(-c2nn3cc(-c4ccncc4)nc3s2)c2cc(Br)ccc21
inactive: OVCAR-8 ovarian 28.8% | OVCAR-5 ovarian 73.8% | OVCAR-4 ovarian 75.7% | SK-OV-3 ovarian 87.6% | IGROV1 ovarian 33.4% | HS 578T breast 54.3% | NCI/ADR-RES ovarian 42.8% | T-47D breast 37.5% | BT-549 breast 49.5% | MDA-MB-435 melanoma 32.4% | SW-620 colon 42.3% | MCF7 breast 26.2% | HCT-116 colon 25% | HCC-2998 colon 58.9% | KM12 colon 65.8%
active: SR leukemia 8.33%

CN1CCN(c2ccc(Nc3nc(NCCCNS(=O)(=O)c4cccc(F)c4)c4sccc4n3)cc2)CC1
inactive: OVCAR-8 ovarian 50.2% | OVCAR-5 ovarian 73.4% | OVCAR-4 ovarian 18.3% | SK-OV-3 ovarian 115% | HS 578T breast 50.4% | NCI/ADR-RES ovarian 70.8% | T-47D breast 22.8% | BT-549 breast 42.7% | MDA-MB-435 melanoma 14.1% | SW-620 colon 46.5% | MCF7 breast 25.7% | HCT-116 colon 11.1% | HCC-2998 colon 37.9% | KM12 colon 54%
active: SR leukemia 9.04% | OVCAR-3 ovarian 9.74%

COc1ccc(-c2cc(-c3ccc(N(C)C)cc3)n3c(n2)nc2ccccc23)cc1
active: T-47D breast 2.27%
inactive: SR leukemia 50.8% | OVCAR-8 ovarian 39.8% | OVCAR-5 ovarian 95.5% | OVCAR-4 ovarian 56.7% | SK-OV-3 ovarian 55.5% | IGROV1 ovarian 77.6% | HS 578T breast 82.4% | NCI/ADR-RES ovarian 59.5% | MDA-MB-435 melanoma 74.3% | SW-620 colon 76.9% | HCT-116 colon 15.8% | HCC-2998 colon 84.2% | KM12 colon 62.3%

C#CCOc1ccc(-c2csc(NC(=O)C=C)n2)cc1NS(=O)(=O)c1cccc2c(N(C)C)cccc12
active: SR leukemia 8.34% | MCF7 breast 4.46% | HCT-116 colon -72.2%
inactive: OVCAR-8 ovarian 23.2% | OVCAR-5 ovarian 81.1% | OVCAR-4 ovarian 63.2% | SK-OV-3 ovarian 118% | IGROV1 ovarian 32.3% | HS 578T breast 79.2% | NCI/ADR-RES ovarian 27.5% | T-47D breast 60.7% | BT-549 breast 58.6% | MDA-MB-435 melanoma 14.7% | SW-620 colon 10.3% | HCC-2998 colon 78.4% | KM12 colon 63.1%

CCOC(=O)c1cnc2c(-c3ccc(Cl)c(Cl)c3)cnn2c1
active: MDA-MB-435 melanoma -20.3%
inactive: SR leukemia 23.1% | OVCAR-8 ovarian 93.6% | OVCAR-5 ovarian 99.8% | OVCAR-4 ovarian 98.8% | SK-OV-3 ovarian 90.8% | IGROV1 ovarian 79.1% | OVCAR-3 ovarian 70.8% | HS 578T breast 82.6% | NCI/ADR-RES ovarian 58.5% | T-47D breast 86.2% | BT-549 breast 26.5% | SW-620 colon 42.3% | MCF7 breast 82.8% | HCT-116 colon 62.7% | HCC-2998 colon 85%

C#CCOc1cccc(-c2nc(N)nc(Nc3ccccc3SSc3ccccc3Nc3nc(N)nc(-c4cccc(OCC#C)c4)n3)n2)c1
active: SR leukemia -16.2% | IGROV1 ovarian -5.3% | NCI/ADR-RES ovarian 5.66% | KM12 colon 3.92%
inactive: OVCAR-8 ovarian 16.7% | OVCAR-5 ovarian 45% | OVCAR-4 ovarian 80.9% | SK-OV-3 ovarian 91.5% | OVCAR-3 ovarian 79.7% | HS 578T breast 51.9% | T-47D breast 40.5% | BT-549 breast 58.8% | MDA-MB-435 melanoma 72.7% | SW-620 colon 71.4% | MCF7 breast 61.2% | HCT-116 colon 45.7% | HCC-2998 colon 94.6%

CCOC(=O)Nc1ccc2c(ccn2C(=O)c2cccc(F)c2)c1
inactive: SR leukemia 16.8% | OVCAR-8 ovarian 43.9% | OVCAR-5 ovarian 60.5% | OVCAR-4 ovarian 68.8% | SK-OV-3 ovarian 55.3% | IGROV1 ovarian 45.4% | HS 578T breast 39.1% | NCI/ADR-RES ovarian 19.8% | T-47D breast 45.2% | BT-549 breast 26.1% | SW-620 colon 26.3% | MCF7 breast 26% | HCT-116 colon 25.6% | HCC-2998 colon 43.8% | KM12 colon 24.6%
active: MDA-MB-435 melanoma -45.4%

O=C(/C=C/c1ccccc1)c1cccc(O)c1
inactive: SR leukemia 67.5% | OVCAR-8 ovarian 92.3% | OVCAR-5 ovarian 101% | OVCAR-4 ovarian 105% | SK-OV-3 ovarian 107% | IGROV1 ovarian 97.8% | OVCAR-3 ovarian 106% | HS 578T breast 114% | NCI/ADR-RES ovarian 107% | T-47D breast 97.8% | BT-549 breast 95.4% | MDA-MB-435 melanoma 95.9% | SW-620 colon 104% | MCF7 breast 14% | HCT-116 colon 80% | HCC-2998 colon 111% | KM12 colon 88.8%

CCOC(=O)c1c(NC(=O)c2cccc(C(F)(F)F)c2)sc2c3c(ccc12)OCN(C)C3
active: SR leukemia -41.7% | OVCAR-8 ovarian -41.6% | OVCAR-5 ovarian -14% | OVCAR-4 ovarian -44.2% | IGROV1 ovarian -78.7% | OVCAR-3 ovarian -44.7% | NCI/ADR-RES ovarian -54.3% | T-47D breast -38.2% | MDA-MB-435 melanoma -55.5% | SW-620 colon -76.5% | MCF7 breast -81.9% | HCT-116 colon -89.4% | HCC-2998 colon -88.9% | KM12 colon -11.3%
inactive: SK-OV-3 ovarian 75.7% | HS 578T breast 38.4%

Cc1nc(N)sc1-c1csc(Nc2ccc(C(F)(F)F)cc2)n1
inactive: SR leukemia 18.9% | OVCAR-8 ovarian 49.4% | OVCAR-5 ovarian 32.2% | OVCAR-4 ovarian 42.7% | SK-OV-3 ovarian 65.5% | IGROV1 ovarian 18.9% | OVCAR-3 ovarian 20.8% | HS 578T breast 32.4% | NCI/ADR-RES ovarian 27.3% | MDA-MB-435 melanoma 37.8% | SW-620 colon 20.6% | MCF7 breast 17.3% | HCT-116 colon 20.6% | HCC-2998 colon 21% | KM12 colon 10.4%
active: T-47D breast -0.894% | BT-549 breast -12%

CN1CCN(c2ccc(Nc3nc(NCCNC(=O)c4ccc(F)cc4)c4sccc4n3)cc2)CC1
active: SR leukemia 0.604%
inactive: OVCAR-8 ovarian 77.4% | OVCAR-5 ovarian 85.3% | OVCAR-4 ovarian 61.1% | SK-OV-3 ovarian 125% | IGROV1 ovarian 87.7% | OVCAR-3 ovarian 86.2% | HS 578T breast 75.6% | NCI/ADR-RES ovarian 88.5% | T-47D breast 18.2% | BT-549 breast 56.1% | MDA-MB-435 melanoma 46.9% | SW-620 colon 75.2% | MCF7 breast 41% | HCT-116 colon 22% | HCC-2998 colon 70.4% | KM12 colon 65.4%

C[C@H](Nc1ncnc2ccc(-c3cnc(Cl)c(NS(C)(=O)=O)c3)cc12)c1ccccc1
active: SR leukemia -20.1% | OVCAR-8 ovarian -26.3% | OVCAR-5 ovarian -14.9% | OVCAR-4 ovarian 0.576% | SK-OV-3 ovarian -65.5% | IGROV1 ovarian -28.8% | OVCAR-3 ovarian -65.9% | HS 578T breast -20% | NCI/ADR-RES ovarian 7.69% | T-47D breast -53.2% | MDA-MB-435 melanoma -40% | MCF7 breast 2.5% | HCT-116 colon -61.4% | HCC-2998 colon -77.3% | KM12 colon -79%

O=S(=O)(NCCCNc1nccc(-c2[nH]c(-c3ccccc3)nc2-c2ccc(F)c(O)c2)n1)c1cccc(F)c1
inactive: SR leukemia 36.7% | OVCAR-8 ovarian 82% | OVCAR-5 ovarian 147% | OVCAR-4 ovarian 108% | SK-OV-3 ovarian 113% | IGROV1 ovarian 105% | OVCAR-3 ovarian 123% | HS 578T breast 101% | NCI/ADR-RES ovarian 103% | T-47D breast 73.4% | BT-549 breast 96.4% | MDA-MB-435 melanoma 38% | SW-620 colon 120% | MCF7 breast 78.3% | HCT-116 colon 72.2% | HCC-2998 colon 114% | KM12 colon 88.9%

COc1ccc(OC)c(CCn2cncc2-c2c[nH]c3ccc(Cl)cc23)c1
inactive: SR leukemia 16.3% | OVCAR-8 ovarian 40.5% | OVCAR-5 ovarian 83.9% | OVCAR-4 ovarian 16.2% | SK-OV-3 ovarian 43.1% | IGROV1 ovarian 58.8% | OVCAR-3 ovarian 40% | HS 578T breast 57.1% | NCI/ADR-RES ovarian 29.8% | T-47D breast 20.1% | MDA-MB-435 melanoma 12.8% | SW-620 colon 43.4% | HCT-116 colon 34.5% | HCC-2998 colon 72.4% | KM12 colon 40.6%

CCOC(=O)c1c(NC(=O)c2cccc(C(F)(F)F)c2)sc2c1CCC(=O)C2
inactive: OVCAR-8 ovarian 19.7% | OVCAR-5 ovarian 40.4% | SK-OV-3 ovarian 82.4% | IGROV1 ovarian 18.4% | OVCAR-3 ovarian 25.8% | HS 578T breast 36.5% | NCI/ADR-RES ovarian 12.5% | T-47D breast 17.8% | MDA-MB-435 melanoma 59.4% | MCF7 breast 34.7% | HCT-116 colon 12.3% | HCC-2998 colon 87% | KM12 colon 32.2%
active: SR leukemia 8.07% | OVCAR-4 ovarian 0.236%
